This is a sample that favours compounds with a hit; in the whole collection about 12% have one here.
SARS PLpro yeast = SARS-CoV PLP inhibition in yeast; Potency, µM (highest dose often 32.9 µM), hits mostly activators; S. cerevisiae expressing SARS-CoV PLpro, growth rescue; 330,000 compounds, 0.19% hits; AID 485353; calls by dose curve; further: nearly all actives have a fitted effect of over 55% in size
Pf growth 48h = P. falciparum growth inhibition at 48 hours (one generation) | 310,000 compounds, 5.9% hits | Potency, µM (highest dose often 28.7 µM), actives largely listed as inhibitors | AID 504832 | P. falciparum luciferase growth in erythrocytes, 48 h
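Growth was read as firefly luciferase luminescence after a 48 h, 37 C, 5% CO2 exposure of compounds to reporter-bearing P. falciparum cultures (0.1% parasitemia, 2% hematocrit final) in Albumax-supplemented RPMI 1640.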
HCV inhibitor = HCV inhibition; Huh7.5.1 HCVcc-Cre infection, luciferase reporter, 44 h; 340,000 compounds, 3.4% hits; Potency, µM (series often up to 41.8 µM), most hits filed as inhibitors
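After 44 h co-culture of compound, cells and HCVcc-Cre (~0.5 moi), substrate is added for 15 min at room temperature and luciferase measured over 15 sec. Cells were seeded at 1,000/well and pre-cultured 4 h.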
AMA1-RON2 inh = disrupts binding of P. falciparum AMA1 to RON2; AID 720542; 360,000 compounds, 0.2% hits; AlphaScreen AMA1-biotinylated RON2 peptide binding; Potency, µM (series often up to 58.2 µM), usual class: inhibitors; further: nearly all actives have a fitted effect of over 45% in size
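AMA1 (3D7) with his tag at 25 nM final met compounds first, then biotinylated RON2 peptide at 25 nM; detection used donor plus acceptor beads, 10 µg/mL apiece, read by AlphaScreen after 30 min at room temperature.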
Pf growth 96h = inhibits malaria parasite growth, 96 h. 320,000 compounds, 6.9% hits. P. falciparum luciferase reporter growth, 96 h. Potency, µM (top dose mostly 28.7 µM), hits mostly inhibitors
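Two parasite generations (96 h, 37 C, 5% CO2) of compound exposure in infected erythrocytes (0.05% parasitemia, 2% hematocrit). Luciferase-reporter P. falciparum; decreased luminescence indicates inhibited growth, aimed at apicoplast-acting delayed death.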
NS1 inh = inhibitors of influenza NS1 protein function; Potency, µM (highest dose often 46.1 µM); 270,000 compounds, 0.4% hits; calls by dose curve; further: actives are rising curves; nearly all actives have a fitted effect of over 50% in size
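Growth recovery, yeast-based: influenza A NS1 expressed in S. cerevisiae causes slow growth, and suppressors are detected by OD600. The parent strain without NS1 is used as positive control.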
Each line names hits and unclear results; the compound was inactive in the other large screens. Unless noted, the call rests on the fitted dose curve; in most records, active means well fitted curve in the direction sought with a large enough effect; inconclusive means small, poorly fitted or top-dose-only effect, or another doubt; inactive means no such curve, though single readings can be large; an effect the other way counts as inactive or inconclusive.

O=S(=O)(NCCc1ccccc1)c1cccs1	none
CC1Cc2ccccc2N1C(=O)COC(=O)c1ccc(Cl)c(S(=O)(=O)N2CCOCC2)c1 (stereo not given)	Pf growth 48h inconclusive, Pf growth 96h inconclusive (no result: NS1 inh)
COc1cccc(C(=O)N2CCC(C(=O)NCc3ccco3)CC2)c1	none
CCO[C@H]1OC(C(N)=O)=C[C@@H](c2csc3ccccc23)[C@@H]1CCCO	none
CCOC(=O)CSc1n[nH]c(NC(C)=O)n1	none
CC(C(=O)Nc1ccc([N+](=O)[O-])cc1Cl)N1CCN(S(=O)(=O)c2cccs2)CC1 (stereo not given)	Pf growth 48h 12µM, HCV inhibitor inconclusive, Pf growth 96h inconclusive (no result: NS1 inh)
CCOC(=O)C1=C(N)N(c2ccccc2)C2=C(C(=O)CCC2)C1c1cccnc1 (stereo not given)	Pf growth 96h 5.22µM
COc1ccc(C(C(=O)NCc2ccccc2)N(Cc2ccco2)C(=O)c2snc(C(N)=O)c2N)cc1 (stereo not given)	Pf growth 48h inconclusive, HCV inhibitor inconclusive
CSc1ccccc1OCc1cc(C(=O)NC(C)CCn2cccn2)no1 (stereo not given)	none (no result: HCV inhibitor)
O=S(=O)(NC[C@@H]1CCC[C@H](CNS(=O)(=O)c2c(F)cccc2F)C1)c1ccc2c(c1)OCCO2	Pf growth 48h 8.3µM, Pf growth 96h inconclusive (no result: HCV inhibitor, AMA1-RON2 inh, NS1 inh)
N/C(=N\N=C\c1ccc(Cl)cc1)N/N=C/c1ccc(Cl)cc1	Pf growth 48h 0.76µM, Pf growth 96h 0.85µM (no result: SARS PLpro yeast, HCV inhibitor, AMA1-RON2 inh, NS1 inh)
COCCNC(=O)c1ccc(CS(=O)(=O)c2c(Cl)cccc2Cl)o1	none
Cc1ccc(S(=O)(=O)N2CCOCC2)cc1NC(=O)COc1ccccc1Cc1ccccc1	HCV inhibitor 12.6µM (no result: Pf growth 48h, Pf growth 96h, NS1 inh)
Cc1ccc(N2C(N)=C(C#N)C(c3ccsc3)C3=C2CC(C)(C)CC3=O)cc1 (stereo not given)	Pf growth 48h inconclusive, HCV inhibitor 12.6µM
Cc1nn(-c2ccccc2)c(Cl)c1/C=N/NC(N)=O	none
Cc1ccc(NC(=O)c2cccc3c2C(=O)N(C2CCCCC2)C3)c(C)c1	Pf growth 48h inconclusive, Pf growth 96h inconclusive
CCN(CC)S(=O)(=O)c1ccc2[nH]cc(C(=O)NCCN3CCCCC3C)c(=O)c2c1 (stereo not given)	Pf growth 48h 4.1µM (no result: Pf growth 96h)
COC(=O)C1=C(c2ccc(OCc3ccccc3)cc2)C[C@@H]2CC[C@H]1N2C(=O)NCc1ccccc1	Pf growth 48h 7.4µM, HCV inhibitor 10µM, Pf growth 96h inconclusive (no result: NS1 inh)
CCc1ccc(Nc2ncccc2C#N)cc1	none
O=C(Cc1ccccn1)c1ccc(Cl)cc1	Pf growth 48h inconclusive, Pf growth 96h inconclusive (no result: NS1 inh)
COc1cc(C)c(CNc2ccc(OC)c(OC)c2)cc1C	Pf growth 48h 9.3µM (no result: HCV inhibitor, AMA1-RON2 inh, Pf growth 96h)
CC(=O)N1C(=O)C(=C2C=C(C)OC(C)=C2)c2ccccc21	HCV inhibitor 10µM, Pf growth 96h inconclusive
OCCC1CN(Cc2cnc(-c3ccccc3)s2)CCN1Cc1ccccc1 (stereo not given)	HCV inhibitor inconclusive, Pf growth 96h 12µM
Cc1ccc(CN2CCSc3ccc(C(=O)NCCCN4CCN(C)CC4)cc32)cc1	Pf growth 48h 15µM, HCV inhibitor inconclusive, Pf growth 96h inconclusive
COc1cccc(CNC(=O)C2CCC(=O)N(C3CC3)C2)c1OC (stereo not given)	Pf growth 96h inconclusive
